This note sets out measurements from the supplement of paper PMC10646978.

Molecules are shown by their SMILES. ± gives the standard deviation.

In this assay the test system is RAW-Dual (murine macrophage reporter line). Nature of the assay: NF-kB reporter (SEAP) activity fold change vs agonist alone; higher = enhanced NF-kB activity. As to conditions: modulator concentration 10 µM; agonist: CpG ODN 1826 0.5 ug/mL. The essentials:
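In 384-well plates holding 50 000 RAW-Dual murine macrophage reporter cells per well, compound at 10 μM final was pre-incubated for 1 hour at 37 °C, after which a PRR agonist was added overnight. Supernatant SEAP read with QUANTI-Blue at 620 nm absorbance reported NF-κB, and Lucia luciferase read with QUANTI-Luc luminescence reported IRF. Fold change values come from dividing each reporter signal by the mean of agonist-only control wells on the same plate, averaged over replicate plates with propagated errors.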
Take `O=C(CSc1nc2c(c(=O)n1-c1ccccc1)SCC2)N1CCN(c2ccccc2)CC1`: the NF-kB reporter was found to be 0.985 ± 0.08.

For `CCNC(=O)CCC/C=C\C[C@@H]1[C@@H](/C=C/C(O)CCc2ccccc2)[C@@H](O)C[C@@H]1O` (stereo not given in full), the NF-kB reporter was 0.953 ± 0.059.

On to `CCOc1cc(CC(=O)N[C@@H](CC(C)C)c2ccccc2N2CCCCC2)ccc1C(=O)O`, for which the NF-kB reporter turned out to be 1.24 ± 0.23.

With `CC1CC(=O)C2=C(C1)OC(N)=C(C#N)C2c1ccc(Cl)cc1` (stereo not given), the NF-kB reporter is 0.905 ± 0.093.

With `COc1ccc(C=NNC(=O)CSc2nnc(-c3ccncc3)n2-c2ccccc2)cc1OC`, the NF-kB reporter worked out at 1.05 ± 0.12.

In the case of `COc1cc2c3cc1Oc1cc(ccc1O)OC1c4c(cc(OC)c(O)c4Oc4ccc(cc4)CC3N(C)CC2)CCN1C` (stereo not given), the NF-kB reporter worked out at 0.191 ± 0.011.

As for `O=C(C(Cl)Cl)N1CCN(Cc2ccccc2)CC1`, the NF-kB reporter amounted to 0.881 ± 0.068.

Turning to `Cl.Cl.O=C1c2c(O)ccc(O)c2C(=O)c2c(NCCNCCO)ccc(NCCNCCO)c21`, the NF-kB reporter is 0.0718 ± 0.0057.

Turning to `CC(C)NCC(O)COCCOc1ccc(C(C)(C)C)cc1.Cl` (stereo not given), the NF-kB reporter is 0.593 ± 0.039.

Regarding `O=c1[nH]cnc2scc(-c3ccc(Br)cc3)c12`, the NF-kB reporter came to 0.924 ± 0.067.

Consider `O=C(O)CCCCCN1C(=O)c2ccccc2C1=O`, for which the NF-kB reporter turned out to be 0.968 ± 0.089.

On to `CC1=C(C(=O)OCCN(Cc2ccccc2)c2ccccc2)C(c2cccc([N+](=O)[O-])c2)C(P2(=O)OCC(C)(C)CO2)=C(C)N1` (stereo not given), for which the NF-kB reporter was determined as 0.86 ± 0.2.

Take `c1cn2cc(-c3ccc4cn[nH]c4c3)nc(Nc3ccc(N4CCOCC4)cc3)c2n1`: the NF-kB reporter is 0.99 ± 0.24.

`Cc1nc(-c2ccc(S(=O)(=O)NC3CCc4nc(N(C)C)ncc4C3)cc2)co1` (stereo not given): the NF-kB reporter is 0.877 ± 0.065.

Take `CC(Oc1cccc(Cl)c1)C(=O)NCc1ccncc1` (stereo not given): the NF-kB reporter was 0.955 ± 0.098.

`C#Cc1cccc(Nc2ncnc3cc(OCCOC)c(OCCOC)cc23)c1.Cl`: the NF-kB reporter came out at 0.511 ± 0.11.

Regarding `CCOC(=O)C1=C[C@]2(CC)CCCN3CCc4c(n1c1ccccc41)[C@@H]32`, the NF-kB reporter stood at 0.825 ± 0.057.

As to `CC(=O)NC(CS)C(=O)O` (stereo not given), the NF-kB reporter amounted to 0.957 ± 0.074.

On to `COc1ccc(Cl)cc1C(=O)Nc1cc(C(F)(F)F)cc(C(F)(F)F)c1`, for which the NF-kB reporter was found to be 1.03 ± 0.082.

For the compound `Cc1ccc(OCCCOc2cccc3cccnc23)c(Cl)c1`, the NF-kB reporter stood at 0.808 ± 0.076.

`CCOc1ccc(Nc2oc(-c3ccc(COc4ccc(C)cc4)o3)nc2C#N)cc1`: the NF-kB reporter was 1.03 ± 0.082.

With `Cc1cn([C@H]2C=C[C@@H](CO)O2)c(=O)[nH]c1=O` [Prestw-1279], the NF-kB reporter amounted to 1.13 ± 0.11.

For `CCc1ccc2ncc(C#N)c(Nc3cc(OC)c(OC)c(OC)c3)c2c1.Cl`, the NF-kB reporter amounted to 1.37 ± 0.071.

On to `Br.COc1ccc(C2=NN(c3nc(-c4ccc(OC)c(F)c4)cs3)C(c3ccc(OC)cc3)C2)cc1` (stereo not given), for which the NF-kB reporter was 0.964 ± 0.068.

With `Cc1c(C)n2c3c(=O)n(Cc4ccccc4F)c(=O)n(C)c3nc2n1CCCN1CCOCC1`, the NF-kB reporter is 0.843 ± 0.062.

Regarding `CNC(=O)c1ccccc1Sc1ccc2c(/C=C/c3ccccn3)n[nH]c2c1`, the NF-kB reporter is 0.626 ± 0.11.

As for `NC[C@@H]1O[C@H](O[C@@H]2[C@@H](CO)OC(O[C@@H]3[C@@H](O)[C@H](N)C[C@H](N)[C@H]3O[C@H]3O[C@H](CN)[C@@H](O)[C@H](O)[C@H]3N)[C@@H]2O)[C@H](N)[C@@H](O)[C@@H]1O.O=S(=O)(O)O` (stereo not given in full), the NF-kB reporter was determined as 0.993 ± 0.074.

In the case of `CS(=O)(=O)N(CC(=O)Nc1ccccc1Cl)c1ccc(Cl)c(C(F)(F)F)c1`, the NF-kB reporter came out at 0.753 ± 0.067.

For the compound `N#CC(=Cc1c(F)cccc1Cl)C(=O)Nc1ccc(Cl)cc1`, the NF-kB reporter was 1.08 ± 0.22.

In the case of `O=c1cc(CO)occ1O`, the NF-kB reporter amounted to 0.97 ± 0.075.

Consider `O=C(NCC1CCCN1c1nccs1)C1CC1` (stereo not given), for which the NF-kB reporter stood at 0.946 ± 0.045.

On to `CCOCC(=O)Nc1ccc(N2CCCCC2=O)c(C)c1`, for which the NF-kB reporter came to 0.884 ± 0.11.

In the case of `C[C@H](N[C@@H](CCc1ccccc1)C(=O)O)C(=O)N1CCC[C@H]1C(=O)O.O.O`, the NF-kB reporter was determined as 1.15 ± 0.086.

With `CN(C)C1C(O)=C(C(N)=O)C(=O)C2(O)C(O)=C3C(=O)c4c(O)ccc(Cl)c4C(O)C3CC12.Cl` (stereo not given), the NF-kB reporter turned out to be 1.37 ± 0.35.

With `Cc1ccc(CN2C3=NCCCN3c3ccccc32)cc1.Cl`, the NF-kB reporter was determined as 0.294 ± 0.047.

As to `O=C(O)c1ccc2c(c1)nc(Nc1cccc(Cl)c1)c1ccncc12`, the NF-kB reporter was determined as 1.24 ± 0.19.

With `COc1cc(Nc2ncc3c(n2)-c2ccc(Cl)cc2C(c2c(F)cccc2OC)=NC3)ccc1C(=O)O`, the NF-kB reporter was 0.416 ± 0.036.

`CC(C)CN(C[C@@H](O)[C@H](Cc1ccccc1)NC(=O)O[C@H]1CO[C@H]2OCC[C@H]21)S(=O)(=O)c1ccc(N)cc1.CCO`: the NF-kB reporter amounted to 1.7 ± 0.13.

Turning to `OC(Cn1cncn1)(Cn1cncn1)c1ccc(F)cc1F`, the NF-kB reporter was found to be 0.875 ± 0.072.

Regarding `C=Cc1c(C)c2cc3nc(cc4[nH]c(cc5nc(cc1[nH]2)C(C)=C5CCC(=O)O)c(CCC(=O)OC)c4C)[C@@]1(C)C3=CC=C(C(=O)OC)[C@H]1C(=O)OC`, the NF-kB reporter was 0.419 ± 0.077.
